High-throughput results (PubChem BioAssay)
MCF10A rerep: induces DNA re-replication in MCF 10a normal breast cells; actives 2.9% (n = 350,000); Potency, µM (series often up to 46.1 µM), most hits filed as activators; AID 624296; MCF 10A DNA re-replication, Hoechst nuclear intensity, 48 h; note: nearly all actives have a fitted effect of over 50% in size
DT40 TDP1 no CPT: qHTS for Inhibitors of human tyrosyl-DNA phosphodiesterase 1 (TDP1): qHTS in cells in absence of CPT; AID 686978, 2013; Potency, µM (titrated, usually from 46.2 µM), most hits filed as inhibitors; actives 15% (n = 420,000); DT40 Tdp1-/- hTDP1 cells, no CPT, ATP luminescence, 48 h; note: nearly all actives have a fitted effect of over 55% in size
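Luminescent ATP content (CellTiter-Glo) served as the growth readout. Knockout chicken DT40 cells expressing human TDP1 were exposed to compounds without camptothecin for a minimum 48 hr at 37 °C.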
DT40 TDP1 CPT: growth inhibition of DT40 Tdp1-/-;hTDP1 cells with camptothecin (screen for TDP1 inhibitors); chicken DT40 Tdp1-/-;hTDP1 cells + 20 nM CPT, ATP luminescence, 48 h; Potency, µM (highest dose often 46.2 µM), most hits filed as inhibitors; actives 12% (n = 420,000); note: nearly all actives have a fitted effect of over 55% in size
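Chicken DT40 Tdp1-/- cells complemented with human TDP1, 400 cells/well, exposed to compounds plus 20 nM camptothecin for at least 48 h at 37 C; viability read as ATP content by CellTiter-Glo luminescence.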
Chronic BCR inh: inhibitors of chronic active B-cell receptor signaling; ABC-DLBCL IkBa-CBG/CBR reporter, luminescence ratio, 4 h; Potency, µM (top dose mostly 46.1 µM), most hits filed as inhibitors; actives 0.05% (n = 340,000); AID 493014; active = well fitted inhibition curve with a large enough effect in the signal ratio, with a control signal flat, not every such curve was filed as active; inconclusive = small, poorly fitted or top-dose-only effect, or effect the other way, or a change in a side signal; the % refers to the signal ratio
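Cell line TMD8 (human ABC DLBCL), stably expressing tet-inducible CBG68-IkBa fusion and CBR; IMDM/0.5% FBS; cpd up to 46 uM; dox induction, 4 h, 37C/5% CO2; dual luminescence; green/red ratio; MG132 control.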
SW480 rereplic: inducers of DNA re-replication in SW480 colon cancer cells; Potency, µM (doses to about 46.1 µM), hits mostly activators; AID 624297; actives 1.8% (n = 340,000); SW480 DNA re-replication, Hoechst DNA content imaging, 48 h; note: nearly all actives have a fitted effect of over 55% in size
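Hoechst fluorescence of nuclei (405 nm excitation, 500-530 nm emission) measured by plate-scanning imager after 48 hr compound exposure at 37 C; re-replication scored as increased number of nuclei with elevated intensity.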
IL1B secr inh: blocks inflammasome-driven IL-1 beta release; THP-1 LPS/ATP IL-1B secretion, AlphaLISA, 16 h; hits give low values; AID 743279; activity change, % at 57.5 µM; actives 4.7% (n = 360,000); in the data active = activity change below about -50%; inconclusive = mostly about -30% to -49%
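THP-1 cells pretreated 1 hr with compounds (up to 57.5 uM final), then stimulated with LPS (250 ng/mL final) plus ATP (1.25 mM final); secreted IL-1B measured by AlphaLISA after 16 hr, decreased signal indicating inhibition.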
Hits are given with their value; – = inactive; ? = inconclusive; · = no result shown; [ ] = remark or other dose. Rows were chosen to be rich in hits. Some 19% of all compounds tested hit in one or more screens of this group. Unless noted, calls come from the whole dose curve; as a rule, active = well fitted curve in the direction sought with a large enough effect; inconclusive = small, poorly fitted or top-dose-only effect, or another doubt; inactive = no such curve, though single readings can be large; an effect the other way counts as inactive or inconclusive.

SMILES	MCF10A rerep	DT40 TDP1 no CPT	DT40 TDP1 CPT	Chronic BCR inh	SW480 rereplic	IL1B secr inh
Cc1cc(C)c2nc(NNC(=O)c3cc(=O)c4ccccc4o3)sc2c1	?	?	29µM	?	–	–
CCc1cc2c(CN3CCN(Cc4ccccc4)CC3)cc(=O)oc2cc1O	?	18µM	16µM	–	?	?
Cc1ccc([C@@H]2CC(=O)[C@@H]3CN(S(=O)(=O)c4ccc(C)cc4)[C@H](c4ccccc4F)C[C@@H]3N2S(=O)(=O)c2ccc(C)cc2)cc1	·	–	–	·	·	–
Cn1c(CNC(=O)CCNC(=O)c2cccc(Cl)c2)cc(=O)n(C)c1=O	–	–	–	–	–	–
CC(C)c1nc(SCC(=O)N2c3ccccc3CC2C)c2ccccc2n1 (stereo not drawn)	–	?	?	?	–	-99.0
O=C(N/N=C/C(Cl)=C\c1ccccc1)c1cnccn1	–	21µM	18µM	?	–	-82
COc1ccc(Nc2nc(N3CCCC3)nc(N3CCCC3)n2)c(OC)c1	–	?	?	–	–	–
C/C(=N\NC(=O)Cc1ccccc1)c1cccs1	18µM	–	–	?	–	–
Cn1c(CNC(=O)c2ccco2)nnc1SCC(=O)Nc1ccccc1Cl	–	–	–	–	–	–
Cc1nn(-c2ccccc2)c(C)c1-c1nnc(-c2c(C)nn(-c3ccccc3)c2C)o1	–	18µM	?	–	–	–
NS(=O)(=O)c1cccc(NC(=O)CN2C(=O)C(=O)N(Cc3ccccc3)C2=O)c1	–	–	–	–	–	–
Oc1ccc(/C=N/N2CCN(C3c4ccccc4-c4ccccc43)CC2)c(O)c1	6.51µM	?	–	?	?	–
CCN(c1ccccc1)S(=O)(=O)c1cccc(C(=O)N(C)CC(=O)Nc2ccc(F)c(F)c2F)c1	–	18µM	15µM	·	–	?
CCc1ccc2oc(-c3ccc(NC(=O)c4ccc(OC)c(Br)c4)cc3)nc2c1	·	–	–	·	·	·
C=CCn1c(SCC(=O)c2[nH]c(C)c(C(=O)OCC)c2C)nc2scc(-c3ccccc3)c2c1=O	?	16.4µM	11.6µM	–	–	–
O=C(N/N=C/C(Br)=C/c1ccccc1)c1cc(-c2ccco2)[nH]n1	7.31µM	8.2µM	6.51µM	?	–	-68.3
ON=C(CCc1ccccc1)c1ccccc1	–	?	?	·	–	–
CCC(=O)Nc1cccc(C2=NOC3(C2)C[C@@H](C(N)=O)N(C(=O)c2ccccc2C(=O)c2ccccc2)C3)c1 (stereo partly drawn)	–	–	–	–	–	–
CC(=O)c1cccc(-c2ccc3c(c2)C(C)(Cc2ccc(S(C)(=O)=O)cc2)C(=O)N3)c1 (stereo not drawn)	·	–	?	·	·	–
COc1ccccc1NC(=O)c1coc(=O)c(Br)c1	?	2.06µM	0.731µM	–	?	?
COc1cccc(-n2c(SCC(=O)N3CCCCC3)nc3c([nH]c4ccccc43)c2=O)c1	–	20.6µM	?	–	–	–
Cc1cc(C)n(-c2ccc(C(=O)Nc3ccc(S(=O)(=O)N(C)C)cc3)cc2)n1	?	23µM	?	–	–	–
O=C(CSC1=Nc2ccccc2C2=NC(Cc3ccccc3)C(=O)N12)Nc1ccccc1C(F)(F)F (stereo not drawn)	·	26µM	?	·	·	·
Cc1n[nH]c(C)c1S(=O)(=O)N1CCCC(C(=O)NC2CCCCC2)C1 (stereo not drawn)	–	–	–	–	–	–
O=C(Nc1ccc(F)c(Cl)c1)Nn1cnnc1	·	·	·	–	·	·
SMILES	MCF10A rerep	DT40 TDP1 no CPT	DT40 TDP1 CPT	Chronic BCR inh	SW480 rereplic	IL1B secr inh
COC(=O)c1oc2ccc(OC)cc2c1N	–	–	–	–	–	–
COc1ccc(C[C@H]2CN3C(=NC[C@@H]3Cc3ccc(O)cc3)N2CCNC(=O)c2ccc(C)c(Br)c2)cc1	–	13µM	13µM	?	–	–
CSCCC(C(=O)Nc1c(C)cccc1C)N1CCN(c2ccc(F)cc2)CC1 (stereo not drawn)	·	20.6µM	?	·	·	–
O=c1[nH]c(COc2ccccc2)nc2ccccc12	?	?	21µM	?	?	–
COc1cc(/C=C\c2ccc(OC)cc2OC)cc(OC)c1	·	?	7.5µM	·	·	·
CC1C(=O)N(Cc2cn(Cc3ccco3)nn2)CCS(=O)(=O)N1Cc1ccc(-c2ccc(Cl)cc2)cc1 (stereo not drawn)	·	13µM	18µM	·	·	–
CC1=NN(c2ccccc2)C(=O)C1C(=O)c1ccc(Cl)cc1 (stereo not drawn)	–	23µM	21µM	?	–	–
CC(=O)c1ccc(OC(=O)COc2ccccc2)cc1	–	–	–	–	?	–
CC(/C=N/NC(=O)c1cc(-c2ccc(C)o2)[nH]n1)=C\c1ccccc1	23.1µM	16.4µM	14.6µM	–	18.4µM	–
COCCNc1ncnc2c1[nH]c1ccccc12	–	12µM	?	?	–	–
CN1CCc2ccc(NC(=O)c3ccc(C(F)(F)F)cc3)cc2C1	?	–	–	–	–	–
CCN(C(=O)CO/N=C/c1ccc(OC)cc1OC)c1c(N)n(Cc2ccccc2)c(=O)[nH]c1=O	?	–	–	–	–	–
CCN(CC)CCNC(=O)C(=O)NCC(c1cccnc1)N1CCN(c2ccc(F)cc2)CC1 (stereo not drawn)	·	?	–	·	·	·
CCC(C)NC(=O)c1ccc2c(c1)N(Cc1ccccc1F)C(=O)c1ccccc1S2=O (stereo not drawn)	·	–	–	·	·	·
CCOC(=O)O[C@]1(C(=O)OCCl)CC[C@@H]2[C@H]3CCC4=CC(=O)C=C[C@]4(C)[C@@H]3[C@@H](O)C[C@@]21C	–	·	·	·	–	·
Fc1ccc(NC(=S)NN=C2CCCCCC2)cc1	–	?	?	–	–	–
O=C(CN(Cc1ccc(Br)cc1)S(=O)(=O)c1ccccc1)NCc1cccnc1	?	?	?	?	–	–
CC(C)CCNC(=O)C(c1ccc(O)cc1)N(C(=O)C1COc2ccccc2O1)c1cccc(O)c1 (stereo not drawn)	–	21µM	?	?	–	-76
CN1c2c(nc(N)[nH]c2=O)NCC1CNc1ccc(C(=O)NC(CCC(=O)O)C(=O)O)cc1 (stereo not drawn)	–	?	–	·	–	·
CCCCCNc1nc(NCCCO)c(C#N)c2c1CN(C)CC2	–	?	?	?	–	–
Cc1csc(NC(=O)CCC(=O)N(CC(=O)NC2CCCC2)Cc2ccccc2)n1	–	–	–	?	–	–
CCCc1cnc2c(c1SCC(=O)Nc1ccccc1F)c(=O)n(C)c(=O)n2C	·	23µM	?	–	·	·
N#Cc1ccccc1S(=O)(=O)N1CCN(C(=O)C2CC(=O)N(c3ccc4c(c3)OCCO4)C2)CC1 (stereo not drawn)	–	–	–	–	–	–
